Screening results as filed in PubChem.
Shown are actives, neighbours in structure and some others; about 3.4% of the full set was active somewhere.
GalR3 antagonist: GalR3 antagonists in HEK293 cells, primary screen, cell-based, fluorescence readout; 360,000 tested, 0.44% active; inhibition, % at 3 µM; HEK293 GalR3-CNG cAMP membrane potential fluorescence; galR3 body fused to GalR1 C-terminus; Galanin receptor type 3 (Homo sapiens), O60755;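 active means inhibition above the screen-wide average plus 3 SD, cut at about 13% in these data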;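 further: forskolin and galanin both at EC90 stimulate the cells; cAMP rise reported by CNG channel membrane potential dye signal; 0% = forskolin plus galanin with DMSO and 100% = forskolin alone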
SMARCA2 activ: SMARCA2 (BRM) function activators, primary screen, cell-based, luminescence, high throughput | activation, % at 9.1 µM | 370,000 tested, 1% active | AID 652017, 2013 | MG213 cells, MMTV-luciferase reporter, dexamethasone, overnight; in the data active means activation above about 7.8%;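 further: 0% = vehicle wells and 100% = reference activator wells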
Gli-Sufu antag: Gli-Sufu pathway antagonists, primary screen, luciferase luminescence, Sufu-KO-LIGHT cells, uHTS; AID 588413, 2011; inhibition, % at 5 µM; 340,000 tested, 0.74% active; Sufu-KO-LIGHT fibroblasts, Gli luciferase reporter luminescence;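 active means inhibition above about 55%, limit read from the data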;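 further: 0% = DMSO-treated cells and 100% = wells with medium but no cells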
COUP-TFII inh: NR2F2 transcriptional activity inhibitors, primary screen, cell-based, luciferase reporter, HEK293T, luminescence | COUP transcription factor 2 (Homo sapiens), P24468 | HEK293T NGFI-A luciferase reporter | inhibition, % at 8.6 µM | 370,000 tested, 0.7% active | AID 686940, 2013;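 active means inhibition above a per-plate cutoff, mean inhibition of test wells between control levels plus 3 SD, cut at about 38% in these data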;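 further: cells cotransfected with COUP-TFII expression vector driving the NGFI-A reporter; 0% = median of COUP-TF2 test wells and 100% = reporter-only cells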
Target sequence (P24468 whole entry, looked up): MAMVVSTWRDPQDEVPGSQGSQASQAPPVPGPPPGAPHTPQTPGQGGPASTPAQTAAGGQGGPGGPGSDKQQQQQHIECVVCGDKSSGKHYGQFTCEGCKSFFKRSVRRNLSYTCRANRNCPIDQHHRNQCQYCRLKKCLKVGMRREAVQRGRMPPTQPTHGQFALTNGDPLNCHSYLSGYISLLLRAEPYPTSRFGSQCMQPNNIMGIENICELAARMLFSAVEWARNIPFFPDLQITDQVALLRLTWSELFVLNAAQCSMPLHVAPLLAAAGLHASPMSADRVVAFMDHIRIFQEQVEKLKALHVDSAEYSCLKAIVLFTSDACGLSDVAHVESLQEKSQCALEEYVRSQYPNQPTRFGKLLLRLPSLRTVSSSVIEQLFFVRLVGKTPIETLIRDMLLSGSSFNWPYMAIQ
FXN GAA850 act: FXN promoter activators, primary screen, cell-based, luciferase luminescence, HEK293 lucGAA850. activation, % at 6 µM. HEK293 lucGAA850 FXN promoter luciferase reporter, 24 h; percent of 10 µM SAHA response. AID 540364, 2011. 360,000 tested, 0.56% active;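 active means activation above the average of all compounds screened plus 3 SD, cutoff fixed separately per campaign, cut at about 7.5% in these data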;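 further: 0% = DMSO wells and 100% = 10 µM SAHA wells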
H9c2 protect: cardioprotection against H2O2-induced cell death, primary screen, uHTS, H9c2 cells, ATPLite luminescence; H9c2 cardiomyocytes, H2O2 injury protection, 2 h; protection from H2O2 cell death, % at 20 µM; 360,000 tested, 0.63% active;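 active means compounds giving at least 50% protection of heart cells from peroxide-induced death in the single-dose screen, raw or plate-pattern-corrected value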;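 further: 0% = DMSO wells with peroxide and 100% = DMSO wells without peroxide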
GAA30 FXN cntr: GAA30 FXN promoter activators, confirmation, counter-screen for GAA850 frataxin promoter activator project, cell-based, luminescence, HEK293, lucGAA30, triplicate; AID 588350, 2011; shares compounds with FXN GAA850 act; activation, % at 6 µM; 1,900 tested, 66% active; HEK293 lucGAA30 FXN promoter luciferase, 24 h; DMSO = 0%, 5 µM ipriflavone = 100%;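 active means mean activation above the mean of solvent-only control wells plus 3 SD, cut at about 22% in these data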;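 further: counterscreen of GAA850 promoter hits where activity marks nonselective or luminescence artifacts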
FXN GAA850 conf: FXN GAA850 promoter activators in reporter cells, confirmation, cell-based, luminescence, HEK293 lucGAA850, triplicate; shares compounds with FXN GAA850 act; HEK293 lucGAA850 FXN promoter luciferase reporter, 24 h; 100% = activation by SAHA; activation, % at 6 µM; 1,900 tested, 86% active;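 active means mean activation above a set limit taken from the primary screen, cut at about 8% in these data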;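 further: 0% = DMSO wells and 100% = 10 µM SAHA wells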
Active calls of the source: *; · = no result given.

SMILES	GalR3 antagonist	SMARCA2 activ	Gli-Sufu antag	COUP-TFII inh	FXN GAA850 act	H9c2 protect	GAA30 FXN cntr	FXN GAA850 conf
NC(Cc1ccc(C(F)(F)F)cc1)c1csc(NC(=O)Nc2ccccc2Oc2ccccc2)n1 (stereo not drawn)	-6	-2	·	9	12*	-24	-20	8.2*
COC(=O)c1ccc(N2C(=O)CC(N3CCN(C(=O)c4ccco4)CC3)C2=O)cc1 (stereo not drawn)	-8	-5	0	8	11*	5	16	8.2*
Cc1ccc(C(=O)N2CCOCC2)cc1[N+](=O)[O-]	-3	0	-2	12	3	12	·	·
O=C(Cn1cc(SCc2ccccc2Cl)c2ccccc21)N1CCOCC1	-11	3	-66	-33	9.9*	0	133*	43*
O=C1C[C@@H](C(=O)Nc2ccc(Cl)cc2)[C@@H](c2ccccc2)O1	·	1	·	7	·	·	·	·
COc1ccc(-c2nnc(N(C)C(=O)c3ccno3)s2)cc1	2	2	11	-18	12*	-24	99*	30*
O=c1[nH][nH]c2c1[C@@H](c1ccc(F)cc1)O[C@H](CCOCc1ccccc1)C2	-5	3	·	-3	·	·	·	·
O=C(Nc1ccc(N2CCCCCC2)cc1)c1ccc[nH]1	-5	7	-70	-16	3	-22	·	·
O=C1[C@H]2[C@@H](c3ccc(F)cc3)N3C(=O)N(c4ccc(Br)cc4)C(=O)[C@@]3(Cc3ccccc3)[C@H]2C(=O)N1C1CCCCC1	-7	-1	-11	11	9.1*	-11	21	7
COC(=O)[C@H](CC1(c2cn(S(=O)(=O)CC[Si](C)(C)C)c3ccccc23)C(=O)Nc2ccccc21)NC(=O)OC(C)(C)C (stereo partly drawn)	·	·	·	3	·	·	·	·
Cc1nc2c(-c3ccc(F)cc3)cnn2c2c1CCC2	-7	2	-39	-10	8.2*	-2	90*	29*
C[C@H](O)C#Cc1ccc2c(c1)O[C@@H](CN(C)Cc1ccc(-c3ccccc3)cc1)[C@H](C)CN([C@@H](C)CO)S2(=O)=O	-8	1	·	-22	-4	18	·	·
Cc1cc(C)cc(N=Cc2ccc([N+](=O)[O-])s2)c1	10	-1	-29	18	16*	-13	1	6
Cc1cccc(NC(=O)c2ccc(F)c(S(=O)(=O)NCc3ccco3)c2)c1	-6	-3	-4	23	1	-4	·	·
CS(=O)(=O)c1ccc(C(=O)N2CCN(Cc3ccccc3)CC2)cc1	-5	-2	1	4	0	2	·	·
CC1CCN(C(=O)CN2C(=O)C(=O)c3ccccc32)CC1	·	·	18	·	13*	11	22*	8.3*
CC(C)C[C@@]12C(=O)N(c3cccc(Cl)c3)C(=O)N1[C@H](c1ccc(F)cc1)[C@@H]1C(=O)N(C3CCCCC3)C(=O)[C@@H]12	-5	1	7	3	12*	-2	21	20*
COc1cc2c(cc1OC)/C(=C/C(=O)c1ccc(C)cc1)NCC2	-3	2	12	-15	8.2*	7	37*	24*
Cc1ccc(NC(=S)N/N=C/c2ccc([N+](=O)[O-])s2)cc1	-3	-1	-2	-13	11*	6	-97	-29
Cn1ccnc1SCC(=O)Nc1cccc(C(F)(F)F)c1	-10	-2	-18	-3	2	-2	·	·
CC(=O)c1sc(Nc2nc3ccc(F)cc3s2)nc1C	-2	6	-63	-43	3	-25	·	·
COc1cc(OC)c(OC)cc1C=Cc1ccc2ccccc2n1	-7	3	·	-21	8.9*	17	67*	30*
COCCNC(=O)c1cc(-c2cccs2)on1	2	1	-26	12	15*	14	145*	70*
CC(C)(C)n1nnnc1C(c1ccc(C(F)(F)F)cc1)N(Cc1ccccc1)Cc1ccco1 (stereo not drawn)	-3	-1	7	-2	0	-9	·	·
Nc1cc([N+](=O)[O-])cc2oc(-c3ccccc3)cc12	1	5	-24	-17	8.2*	-8	94*	33*
SMILES	GalR3 antagonist	SMARCA2 activ	Gli-Sufu antag	COUP-TFII inh	FXN GAA850 act	H9c2 protect	GAA30 FXN cntr	FXN GAA850 conf
Cc1ccc2nc(SCC(=O)NCc3ccco3)c(C#N)cc2c1	-4	5	-22	-29	8.3*	-5	80*	27*
CCOCCCNC(=O)C(NC(=O)c1ccccc1O)c1ccc(Cl)cc1 (stereo not drawn)	·	·	21	·	-3	8	·	·
Oc1ccc(-c2cn3ccccc3n2)cc1O	-8	2	38	-56	8.9*	28	109*	33*
COc1ccc(/C=N/NC(=O)CNC(=O)/C=C/c2ccccc2OC)cc1	-5	-3	-15	-1	-2	3	·	·
CC(=O)N1CC(=O)N=C1SCC(=O)Nc1nc(C)c(-c2ccccc2)s1	0	7	9	13	8.0*	-2	44*	22*
Cc1cc(NC(=O)CCc2c[nH]c3ccccc23)ccc1Oc1cccnc1	-9	0	·	4	·	·	·	·
O=C(Nc1ccc2c(c1)CCC2)C1CCN(c2c3c(nc4ncnn24)CCC3)CC1	-9	1	28	30	-2	-20	·	·
CC(Sc1nc2ccccc2[nH]1)C(=O)O (stereo not drawn)	-7	-2	-3	-9	6	-3	·	·
COc1cccc(/C=N/NC(=O)CNC(=O)CCc2ccccc2)c1O	-1	-3	1	16	1	36	·	·
COC(=O)[C@]12C[C@H](CC(=O)NCc3ccc(C)o3)C(=O)N(CCc3ccc(OC)c(OC)c3)C1=C[C@H](COCc1ccccc1)O[C@@H]2C	·	0	·	13	·	·	·	·
CC(C)C[C@@]12C(=O)N(c3ccc(Br)cc3)C(=O)N1[C@H](c1ccc(Br)cc1)[C@@H]1C(=O)N(C(C)(C)C)C(=O)[C@@H]12	-5	0	-2	9	17*	-2	18	18*
